This note sets out measurements from PubChem BioAssay AID2685 (National Center for Advancing Translational Sciences (NCATS), 2010).

Molecules are shown by their SMILES. About 2,100 (0.66%) of roughly 320,000 compounds were called active. About 53% were inconclusive and are not listed. Calls follow the shape of the dose curve; as a rule, active = well fitted inhibition curve with a large enough effect in the signal ratio, with a control signal flat (not every such curve was filed as active); inconclusive = small, poorly fitted or top-dose-only effect, or effect the other way, or a change in a side signal; inactive = flat fitted curve, though single readings scatter; the % refers to the signal ratio. This excerpt belongs to a sample that is enriched for actives.
Potency is read from the fitted curve at half-maximal effect.

The experiment in a line: qHTS Assay for Lipid Storage Modulators in Drosophila S3 Cells.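 As to cell number change: cells counted by Cell Tracker Red CMTPX staining in the red channel.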 As to lipid storage change, negative = inhibition: % is scaled to controls: 0 for no effect and ±100 for the full control effect. The following applies: BODIPY lipid droplet fluorescence, 18-24 h, cells fed with added oleic acid; cell number change: measured here: cell count max response; series mostly up to 46.1 µM; lipid storage change, negative = inhibition: at the top concentration. The method in brief: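 Laser-scanning cytometry quantifies lipid droplet accumulation (500–530 nm total intensity; droplet/cell object ratio) in oleic acid-fed (400 uM added) Drosophila S3 cells treated with a concentration series. 20 uM Triacsin C defined 100% inhibition.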
In general terms: qHTS replaces the single test concentration by a dilution series.
`C=CCSc1nc(C)cc2c1C(=O)OC2`: the “lipid storage change, negative = inhibition” value was -1.91% (inactive) and the cell number change was -10%.

As for `CC(CCc1ccccc1)NC(=O)CN1CCN(c2ccc(O)cc2)CC1` (stereo unspecified), the “lipid storage change, negative = inhibition” value was -11.9% (inactive) and the cell number change was 0.962%.

Turning to `Cc1c(N)cc(N)cc1C(=O)O`, the result was inactive.

For the compound `COc1cccc(-c2ccc(C#N)c(OC(=O)c3c(Cl)cccc3Cl)n2)c1`, the outcome was inactive and the cell number change was -22.9%.

As for `COc1ccc(NC(=O)c2ccc(S(=O)(=O)N3CCCCC3)cc2)c(OC)c1`, the compound was called inactive and the cell number change is -34.1%.

On to `COC(=O)c1ccc(-c2noc(CN3C[C@H]4CC[C@H]3C4)n2)cc1`, for which the “lipid storage change, negative = inhibition” value was 10.7% (inactive) and the cell number change was -0.0392%.

With `O=C(C1COc2ccccc2O1)N1CCN(c2ccccc2O)CC1` (stereo unspecified), the “lipid storage change, negative = inhibition” value is 37.9% (inactive) and the cell number change turned out to be -2.02%.

In the case of `COc1ccc(-c2cc(=O)c(C(=O)c3ccc(C)cc3)n[nH]2)cc1`, the “lipid storage change, negative = inhibition” value is 2.45% (inactive) and the cell number change is 14%.

In the case of `CC(=O)Nc1ccc(Nc2nc(-c3sc(NC(C)=O)nc3C)cs2)cc1`, the Potency is 20.6 µM (active) and the cell number change came to -25.9%.

On to `N#Cc1ccccc1S(=O)(=O)N1CCN(C(=O)C2CCC2)CC1`, for which the “lipid storage change, negative = inhibition” value is 14.4% (inactive) and the cell number change was determined as 17.3%.

For the compound `COc1ccc(S(=O)(=O)N(C)c2ccc(C(=O)N3CCCC3)cc2)cc1OC`, the Potency was 0.326 µM (active) and the cell number change is -7.14%.

Consider `CC(C(=O)N1CCc2ccccc21)N1CCN(c2ccccn2)CC1` (stereo unspecified), for which the Potency was 23.1 µM (active) and the cell number change worked out at 18%.

Regarding `Cc1ccc(C)c(-n2c(SCC(=O)O)nc3sc4c(c3c2=O)CCCC4)c1`, the Potency is 0.116 µM (active) and the cell number change was 13%.

Consider `O=C(c1cccc(Br)c1)N1CCCc2ccccc21`, for which the Potency is 0.82 µM (active) and the cell number change was -21.4%.

With `O=C(Nc1ccccn1)c1sc2cccc(F)c2c1Cl`, the “lipid storage change, negative = inhibition” value is 1.57% (inactive) and the cell number change was found to be 9.28%.

With `CC(C)N1C/C(=C/c2cccnc2)C(=O)/C(=C/c2cccnc2)C1`, the Potency was 23.1 µM (active) and the cell number change was -15.1%.

As for `CCOC(=O)c1ccc(NC(=O)CSc2nnc(CNC(=O)c3ccco3)o2)cc1`, the Potency was 3.66 µM (active) and the cell number change is -21.5%.

On to `Nc1ccccc1C(=O)NNc1c2ccccc2nc2ccccc12`, for which the “lipid storage change, negative = inhibition” value is -6.09% (inactive) and the cell number change is -7.95%.

For the compound `COc1ccc(CCNC(=O)C2CC(c3ccccc3[N+](=O)[O-])=NO2)cc1` (stereo unspecified), the “lipid storage change, negative = inhibition” value was 5.21% (inactive) and the cell number change was determined as 17.6%.

As to `CCOC(=O)C1(Cc2cccc(OC)c2)CCN(Cc2cc(OC)ccc2OC)CC1`, the “lipid storage change, negative = inhibition” value was -8.02% (inactive) and the cell number change is -22.3%.

In the case of `Cc1ccc(Cn2c(CN3CCOCC3)nc3c2c(=O)n(C)c(=O)n3C)cc1`, the “lipid storage change, negative = inhibition” value is 2.04% (inactive) and the cell number change turned out to be 6.6%.

Turning to `CC(C)(C)C(=O)COC(=O)c1cc(S(=O)(=O)N2CCCCC2)ccc1N1CCOCC1`, the cell number change stood at -8.75% and the lipid storage change, negative = inhibition is -21.4% [at 0.0737 µM] (inactive).

In the case of `COc1ccc(C(NC(=O)CNC(C)=O)C(=O)Nc2ccc3c(c2)OCCO3)cc1` (stereo unspecified), the “lipid storage change, negative = inhibition” value is -2.63% (inactive) and the cell number change was 8.96%.

Take `CNC(=O)c1ccc(NC(=O)Cc2ccc(S(=O)(=O)N3CCOCC3)s2)cc1`: the compound was classed as inactive.

For the compound `CN1CCN(C2=NC(=O)/C(=C/c3ccccc3OS(=O)(=O)c3ccccc3)S2)CC1`, the “lipid storage change, negative = inhibition” value is -11.1% (inactive) and the cell number change was 6.94%.

`Cn1c(C(=O)NCC2CCCO2)cc2c(=O)[nH]c3ccccc3c21` (stereo unspecified): the “lipid storage change, negative = inhibition” value was -0.25% (inactive) and the cell number change was 4.34%.

In the case of `O=C(c1ccccn1)N1CCN(c2ccc(C(F)(F)F)cn2)CC1`, the “lipid storage change, negative = inhibition” value is 1.09% (inactive) and the cell number change is -1.5%.

On to `Cc1cccc(N2C(=O)c3ccc(C(=O)Nc4c[nH]c(=O)[nH]c4=O)cc3C2=O)c1`, for which the “lipid storage change, negative = inhibition” value was 2.68% (inactive) and the cell number change turned out to be -0.423%.

With `Cc1ccc(N(CC(=O)NC2CCCCC2C)S(=O)(=O)c2c(C)nn(C)c2C)cc1` (stereo unspecified), the Potency is 25.9 µM (active) and the cell number change is -1.91%.

For the compound `Cc1ccc(CN2CCN(Cc3c[nH]c4ccccc34)CC2CCO)o1` (stereo unspecified), the “lipid storage change, negative = inhibition” value was -12.5% (inactive) and the cell number change was 12.4%.

On to `O=C(NCc1n[nH]c(=S)n1-c1ccccc1)c1ccc(S(=O)(=O)N2CCCCC2)cc1`, for which the compound was called inactive.

Consider `Cn1nccc1C(=O)N/N=C/c1c(O)ccc2ccccc12`, for which the Potency is 14.6 µM (active) and the cell number change is -2.67%.

Regarding `CCCN1CCC(N2CCCC(C(=O)O)C2)CC1` (stereo unspecified), the “lipid storage change, negative = inhibition” value was 4% (inactive) and the cell number change is 9.47%.

As to `CCCCNCC1C(Oc2ccc(Cl)cc2)C(=O)N1c1ccccc1C` (stereo unspecified), the compound was classed as inactive.

With `CCCn1c(-c2cccc([N+](=O)[O-])c2)nc2c1c(=O)[nH]c(=O)n2Cc1ccccc1`, the “lipid storage change, negative = inhibition” value is 18.3% (inactive) and the cell number change worked out at 1.66%.

For `CCOC(=O)CN1C(=O)SC(Nc2ccc(C)cc2)C1=O` (stereo unspecified), the “lipid storage change, negative = inhibition” value is 1.4% (inactive) and the cell number change worked out at 0.723%.

Take `CCCc1cc(=O)oc2cc(C)cc(OCC(=O)NCCCn3ccnc3)c12`: the “lipid storage change, negative = inhibition” value is -24.1% (inactive) and the cell number change amounted to 0.597%.

Take `O=C(C/C=N/OCc1ccc(Cl)cc1Cl)c1ccc(Cl)cc1`: the “lipid storage change, negative = inhibition” value was -12% (inactive) and the cell number change is 4.16%.

Turning to `O=C1NCCN1C(=O)c1cccc(Cl)c1`, the compound was classed as inactive and the cell number change was determined as 4.49%.

`COc1ccccc1/C=C/C(=O)c1ccc(Cl)cc1`: the Potency was 4.61 µM (active) and the cell number change was 1.97%.

Regarding `Cc1ccccc1CCNC(=O)C1CCCN(c2cnccn2)C1` (stereo unspecified), the result was inactive and the cell number change amounted to -4.78%.

Regarding `CCN(CC)C(c1ccc(F)cc1)c1nnnn1C1CCCCC1` (stereo unspecified), the “lipid storage change, negative = inhibition” value is 10.6% (inactive) and the cell number change was -7.83%.

With `Cc1nc(NC(=O)COC(=O)CCc2nc3ccccc3s2)c(Cl)cc1Cl`, the “lipid storage change, negative = inhibition” value is -1.19% (inactive) and the cell number change came out at 8.53%.

For the compound `CCCCCOCC(O)CCC(=O)NN` (stereo unspecified), the “lipid storage change, negative = inhibition” value was -1.04% (inactive) and the cell number change came out at -19%.

As to `CN(C)CCCNC(=O)C(=O)NCC1OCCN1S(=O)(=O)c1cccs1` (stereo unspecified), the “lipid storage change, negative = inhibition” value was -20.9% (inactive) and the cell number change was 1.62%.

Turning to `O=C(CCN1CCCCC1)Nc1ccccc1`, the compound was called inactive and the cell number change was -23.3%.

`Cc1ccc(NC2CCCN(C(=O)c3cnc4ccccn4c3=O)C2)cc1C` (stereo unspecified): the “lipid storage change, negative = inhibition” value is -4% (inactive) and the cell number change was 10.1%.

Take `C/C(=N\N=C\c1cccc(F)c1)c1nnn(-c2nonc2N)c1C`: the “lipid storage change, negative = inhibition” value is 20.8% (inactive) and the cell number change turned out to be -1.27%.

For `COc1cccc(CC(=O)N(CCC2=CCCCC2)c2c(N)n(Cc3ccccc3)c(=O)[nH]c2=O)c1`, the “lipid storage change, negative = inhibition” value was 24.1% (inactive) and the cell number change was -11.8%.

`Cc1ccc(S(=O)(=O)Nc2nc3ccccc3nc2NCc2ccc3c(c2)OCO3)cc1C`: the “lipid storage change, negative = inhibition” value is 1.16% (inactive) and the cell number change was -0.718%.

As to `CCCN1CCc2c(sc(NC(=O)c3ccc(S(=O)(=O)N(C)c4ccccc4)cc3)c2C(=O)NC)C1`, the Potency was 4.11 µM (active) and the cell number change was -17.2%.

For the compound `CCN(CC)c1nc(SCC(=O)O)nc(N(CC)CC)n1`, the call was inactive.

Take `COc1ccc(CNC(=O)CCC(=O)Nc2nnc(CC(C)C)s2)cc1`: the “lipid storage change, negative = inhibition” value was 0.276% (inactive) and the cell number change was 5.14%.

With `Cc1ccc(C(=O)NNc2ncnc3c2cnn3C)cc1`, the “lipid storage change, negative = inhibition” value is 3.58% (inactive) and the cell number change is -1.39%.

Consider `COc1cccc(CNC(=O)c2ccc(C(=O)NCc3cccc(OC)c3)cc2)c1`, for which the “lipid storage change, negative = inhibition” value was 16.4% (inactive).

Turning to `NC(=O)c1cc(-c2csc(-c3cccnc3)n2)ccc1O`, the Potency is 25.9 µM (active) and the cell number change is 5%.

For `Cc1ccccc1C(=O)NC1CCN(Cc2nnnn2C(C)(C)C)CC1`, the “lipid storage change, negative = inhibition” value was 4.79% (inactive).

With `O=C(C1=C(O)C(=O)N(c2ncccn2)C1c1ccc(Cl)cc1)c1ccco1` (stereo unspecified), the “lipid storage change, negative = inhibition” value is -11.9% (inactive) and the cell number change came out at 8.73%.

With `OCCN(Cc1ccccc1)Cc1ccccc1F`, the “lipid storage change, negative = inhibition” value is -8.72% (inactive) and the cell number change was found to be -24.2%.
